The target of assay [1] is Transcription factor E2F1 (Homo sapiens) (UniProt Q01094). The assay is described as follows: ATG_E2F_CIS: Attagene CIS-FACTORIAL HepG2 Assay for human E2F Transcription Factor 1 (AID 2282935). The conditions noted are these: HepG2 Attagene cis-reporter, E2F reporter RNA transcripts; actives raise or lower the signal. In outline: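 HepG2 cells transiently transfected with multiplexed cis-element reporter units, dosed for 24 h. Reporter mRNA measured by RT-PCR, 6-FAM primer-extension labeling, HpaI digestion and capillary electrophoresis; bidirectional fit versus DMSO baseline.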

Assay [2] is described as follows: ATG_E_Box_CIS: Attagene CIS-FACTORIAL HepG2 Assay for human Enhancer Box (E-box) (AID 2282936). The conditions noted are these: HepG2 E-box cis-reporter transcription, actives raise or lower the signal. The method in brief: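 HepG2 cells transiently transfected with multiplexed cis-element reporter units sensing endogenous transcription factor activity; 24 h compound exposure. Reporter mRNA measured by RT-PCR, 6-FAM primer extension, HpaI digestion and capillary electrophoresis; bidirectional fit versus DMSO.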

Assay [3] can be described thus: ATG_M_61_CIS: Attagene CIS-FACTORIAL HepG2 Assay for M61 Transcription Factor (Internal Marker) (AID 2282937). The conditions noted are these: HepG2 Attagene CIS-FACTORIAL M61 internal marker reporter; actives raise or lower the signal. The method in brief: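 Cells were transfected with reporter units under cis-regulatory promoters, treated with chemicals for 24 h, then lysed for RNA. Reporter transcripts were quantified by RT-PCR and capillary electrophoresis, and activity was fitted bidirectionally against DMSO.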

Assay [4] in a line: ATG_EGR_CIS: Attagene CIS-FACTORIAL HepG2 Assay for human Early Growth Response 1 (EGR1) (AID 2282938). The following applies: HepG2 Attagene CIS-FACTORIAL EGR reporter mRNA; actives raise or lower the signal. In outline: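 Endogenous TF activity in HepG2 liver cells was gauged through cis-promoter reporter constructs transiently transfected. After 24 h dosing, reporter mRNA was quantified by RT-PCR and capillary electrophoresis, and curves fitted in both directions versus DMSO.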

Assay [5] in a line: ATG_ERE_CIS: Attagene CIS-FACTORIAL HepG2 Assay for Estrogen Response Element (ERE) (AID 2282940). The conditions noted are these: HepG2 ERE cis-reporter, Attagene RNA transcript; actives raise or lower the signal. The method in brief:
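Transient MRTU transfection of human HepG2; cis-element promoters; 24 h dosing; total RNA → RT (oligo dT) → PCR → 6-FAM primer extension → HpaI digest → CE fluorescence. Bidirectional fit, DMSO baseline.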

Assay [6] is described as follows: ATG_Ets_CIS: Attagene CIS-FACTORIAL HepG2 Assay for human Erythroblast Transformation Specific (ETS) (AID 2282941). The conditions noted are these: HepG2 ETS cis-reporter transcription, actives raise or lower the signal. The method in brief:
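Steps: transfect HepG2 with multiple reporter units; treat compound 24 h; isolate RNA, DNase-treat, reverse-transcribe; PCR-amplify, label with 6-FAM, digest with HpaI; separate by capillary electrophoresis. Activity fitted both directions versus DMSO.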

Assay [7] deals with Hepatocyte nuclear factor 3-beta (Homo sapiens) (UniProt Q9Y261). In words: ATG_FoxA2_CIS: Attagene CIS-FACTORIAL HepG2 Assay for human Forkhead box A2 (FOXA2) (AID 2282942). The conditions noted are these: HepG2 cis-reporter transcription factor activity, 24 h; actives raise or lower the signal. In outline:
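Endogenous transcription factor activity was read in HepG2 cells carrying transiently transfected cis-promoter reporter units. After 24 h dosing, reporter mRNA was quantified by RT-PCR and capillary electrophoresis, and values fitted bidirectionally versus DMSO.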

Assay [8] is described as follows: ATG_FoxO_CIS: Attagene CIS-FACTORIAL HepG2 Assay for human Forkhead box O (FoxO) (AID 2282943). The following applies: HepG2 Attagene cis-reporter, FoxO element, mRNA; actives raise or lower the signal. In outline: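 24 h chemical exposure, HepG2 with transient cis-MRTU transfection. RNA extraction, oligo(dT) RT, reporter-specific PCR, primer-extension labelling, HpaI digestion, CE fragment analysis; bidirectional fit, DMSO baseline.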

Assay [9] can be described thus: ATG_GATA_CIS: Attagene CIS-FACTORIAL HepG2 Assay for human GATA Binding Protein (AID 2282944). The conditions noted are these: HepG2 GATA cis-element reporter, Attagene multiplex mRNA; actives raise or lower the signal. In outline: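 Transient MRTU transfection, HepG2, 24 h compound exposure. Total RNA → oligo(dT) RT → PCR → 6-FAM primer extension → HpaI cut → CE. Bidirectional fit vs DMSO.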

Molecules are shown by their SMILES. Calls of active or inactive are those of the source. How the source made its calls: active means hit-call score of the fitted dose curve at least 0.9, where 1 is the maximum; inactive means score below 0.9.

Transcription factor E2F1 (Homo sapiens), sequence (Q01094 whole entry, looked up): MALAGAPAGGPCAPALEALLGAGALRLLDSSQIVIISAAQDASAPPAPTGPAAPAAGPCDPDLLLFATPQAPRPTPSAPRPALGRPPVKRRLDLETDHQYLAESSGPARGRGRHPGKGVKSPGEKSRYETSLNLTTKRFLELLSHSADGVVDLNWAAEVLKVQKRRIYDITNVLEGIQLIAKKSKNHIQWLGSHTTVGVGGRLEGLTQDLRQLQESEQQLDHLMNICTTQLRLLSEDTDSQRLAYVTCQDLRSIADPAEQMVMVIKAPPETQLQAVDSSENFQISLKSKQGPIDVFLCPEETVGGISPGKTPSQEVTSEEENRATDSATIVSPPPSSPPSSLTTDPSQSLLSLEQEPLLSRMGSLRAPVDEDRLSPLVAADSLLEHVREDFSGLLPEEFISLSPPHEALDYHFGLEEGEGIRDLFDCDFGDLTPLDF
Hepatocyte nuclear factor 3-beta (Homo sapiens), sequence (Q9Y261 whole entry, looked up): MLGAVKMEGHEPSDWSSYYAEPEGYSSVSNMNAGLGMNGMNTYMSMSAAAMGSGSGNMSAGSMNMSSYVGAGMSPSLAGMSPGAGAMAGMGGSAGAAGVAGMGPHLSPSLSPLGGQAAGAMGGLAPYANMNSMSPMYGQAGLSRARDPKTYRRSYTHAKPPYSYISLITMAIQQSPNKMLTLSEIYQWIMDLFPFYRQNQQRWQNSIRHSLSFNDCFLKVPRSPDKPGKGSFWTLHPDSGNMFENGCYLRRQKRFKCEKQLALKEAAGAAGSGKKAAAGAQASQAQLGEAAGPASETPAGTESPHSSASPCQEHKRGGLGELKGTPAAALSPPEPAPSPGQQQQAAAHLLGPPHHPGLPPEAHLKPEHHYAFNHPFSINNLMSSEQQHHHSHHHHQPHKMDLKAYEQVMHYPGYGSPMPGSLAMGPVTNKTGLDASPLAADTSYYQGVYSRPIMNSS

As for `CCc1ccc(C(=O)NN(C(=O)c2cc(C)cc(C)c2)C(C)(C)C)cc1`, the result in assay [1], in assay [2], in assay [3], in [5], in [6] and in [7] was inactive. Also, the call in assay [8] and in [9] was inactive. The AC50 in [4] was 16.5 µM (active).

As to `CCC(C)(C)C(=O)OC1=C(c2ccc(Cl)cc2Cl)C(=O)OC12CCCCC2`, the molecule was called inactive in [1], in assay [2], in assay [3], in [4], in [5] and in assay [7]. Also, the molecule was classed as inactive in [8] and in assay [9]. For the same molecule, in assay [6], the AC50 was 1.69 µM (active).

With `CNC(=O)/C=C(\C)OP(=O)(OC)OC`, the outcome in assay [1], in [2], in assay [3], in assay [4], in assay [5] and in assay [6] was inactive. Moreover, the molecule was called inactive in assay [7], in [8] and in assay [9].

As for `COC(=O)c1ccccc1S(=O)(=O)NC(=O)N(C)c1nc(C)nc(OC)n1`, the result in assay [1], in assay [2], in assay [3], in assay [4], in assay [5] and in [6] was inactive. Also, the molecule was classed as inactive in [7], in assay [8] and in [9].

Take `O=[N+]([O-])/N=C1\NCCN1Cc1ccc(Cl)nc1`: the call in [1], in assay [2], in assay [3], in assay [4], in assay [5] and in [6] was inactive. Besides, the molecule was classed as inactive in [7], in assay [8] and in [9].

`CC(C)(C)C(O)/C(=C\c1ccc(Cl)cc1Cl)n1cncn1` (centres undefined): the outcome in [1], in [2], in assay [3], in assay [4], in [5] and in [6] was inactive. In addition, the molecule was classed as inactive in assay [7], in assay [8] and in assay [9].

Take `CCCN(CCOc1c(Cl)cc(Cl)cc1Cl)C(=O)n1ccnc1`: the molecule was classed as inactive in assay [1], in assay [2], in assay [3], in [4], in assay [6] and in assay [7]. In addition, the molecule was classed as inactive in assay [8] and in [9].

Turning to `O=S1OCC2C(CO1)C1(Cl)C(Cl)=C(Cl)C2(Cl)C1(Cl)Cl` (centres undefined), the outcome in assay [1], in assay [2], in assay [3], in assay [4], in [6] and in [7] was inactive. In addition, the call in assay [8] and in assay [9] was inactive. Further, in [5], the AC50 was 1.72 µM (active).

For the molecule `COc1nn(CSP(=S)(OC)OC)c(=O)s1`, the molecule was classed as inactive in assay [1], in assay [2], in assay [3], in assay [4], in [6] and in assay [7]. The molecule was classed as inactive in assay [8] and in assay [9]. For the same molecule, the AC50 in assay [5] is 24.8 µM (active).

With `CCOCN(C(=O)CCl)c1c(C)cccc1CC`, the outcome in assay [1], in assay [2], in [3], in assay [4], in assay [5] and in assay [6] was inactive. The outcome in assay [7], in assay [8] and in assay [9] was inactive.

Regarding `CC(C)N(C(=O)COc1nnc(C(F)(F)F)s1)c1ccc(F)cc1`, the outcome in assay [1], in assay [2], in [3], in [4], in assay [5] and in [7] was inactive. For the same molecule, the result in [8] and in assay [9] was inactive. Also, the AC50 in [6] was 15.6 µM (active).

With `Clc1ccccc1-c1nnc(-c2ccccc2Cl)nn1`, the outcome in assay [1], in assay [2], in [3], in assay [4], in assay [5] and in assay [6] was inactive. The outcome in assay [7], in assay [8] and in assay [9] was inactive.

`[2H]C1([2H])[n+]2ccccc2-c2cccc[n+]2C1([2H])[2H]`: the figures for the AC50 in assay [1] and in assay [2] were 90.7 µM (active) and 78.7 µM (active), respectively. Also, the molecule was classed as inactive in assay [3], in assay [4], in [5], in assay [6], in assay [7] and in assay [8]. For the same molecule, the call in [9] was inactive.

On to `O=C(O)CCCOc1ccc(Cl)cc1Cl`, for which the result in [1], in [2], in assay [3], in [4], in assay [6] and in assay [7] was inactive. Besides, the outcome in assay [8] and in assay [9] was inactive.

These data come from PubChem BioAssay (EPA / NIEHS).
